Results filed as inconclusive are left out. The source made the active and inactive calls. Calls come from the whole dose curve; as a rule, active = well fitted activation curve with a large enough effect in the repeat runs; inconclusive = weak or mixed curves; inactive = flat fitted curve, though single readings scatter.
Test: A CellTox Green Cytotoxicity Assay to monitor cytotoxicity in HepG2 cells - 8 hour (AID 1224890); note: nearly all actives have a fitted effect of over 45% in size
Details: CellTox Green fluorescence; series mostly up to 76.8 µM; cytotoxicity increase: at the top concentration
Text: National Center for Advancing Translational Sciences [NCATS]
NIH Chemical Genomics Center [NCGC]
U.S. Environmental Protection Agency [EPA]
National Institutes of Environmental Health Sciences [NIEHS]
National Toxicology Program [NTP]
Cell-based models are critical for drug discovery. Determining the natural cytotoxic effects resulting from test compounds is an essential research activity. A CellTox Green Cytotoxicity Assay to monitor cytotoxicity in real time of continues cell culture during 40 hours of the compound treatment was used to screen Tox21 10K library compounds in HepG2 cells. CellTox Green Cytotoxicity Assay is a nonlytic, homogeneous, biofluorescent method to measure cytotoxicity in cell culture after experimental manipulation. The assay system uses a proprietary asymmetric cyanine dye that is excluded from viable cells but preferentially stains the dead cell's DNA. […] Viable cells produce no appreciable increases in fluorescence. Therefore, the fluorescence signal produced by the binding interaction with dead cell DNA is proportional to cytotoxicity.
The mixture of HepG2 cell suspension and reagents were dispensed at 600cells/6 ul/well in 1536-well tissue culture treated black solid bottom plates using a Multidrop dispenser. After the assay plates were incubated at a 37 C/5% CO2 incubator for 5 hours, 23 nL of compounds dissolved in DMSO, positive and negative controls was transferred to the assay plate by a pintool work station. The plates were incubated at 37 C for 40 hours. The fluorescence intensity were measured at 0h, 8h, 16h, 24h, 32h and 40h time points using ViewLux plate reader during compound treatment.
% is set by controls: 0 for no effect and ±100 for the full control effect.

Row | Compound | cytotoxicity increase | Potency
1 | CCc1ccc(C2CCNCC2)cc1 | -13.8% [at 35.3 µM] (inactive) | 
2 | COC(=O)[C@@H](N)CCCN/C(N)=N/[N+](=O)[O-] | 14.4% [at 35.3 µM] (inactive) | 
3 | COc1ccccc1OC | 2.18% (inactive) | 
4 | O=S1(=O)OCCO1 | -0.184% (inactive) | 
5 | CC(C)(C)C(=O)C(Cl)Cl | -5.91% (inactive) | 
6 | COP(=O)(O)OC | 1.45% (inactive) | 
7 | CC[C@H](N)c1ccccc1 | -9.06% (inactive) | 
8 | Clc1cc2c(cc1Cl)Oc1cc(Cl)c(Cl)cc1O2 | -6.05% [at 0.29 µM] (inactive) | 
9 | Cc1cc(OC(=O)N(C)C)nn1C(=O)N(C)C | -9.61% (inactive) | 
10 | N=C(N)[Se] | 3.06% (inactive) | 
11 | N[C@@H]1C[C@H]1c1ccccc1 | -5.45% [at 35.3 µM] (inactive) | 
12 | NNCc1ccccc1 | 2.77% (inactive) | 
13 | COC(=O)c1ccccc1CS(=O)(=O)NC(=O)Nc1nc(OC)cc(OC)n1 | -0.753% (inactive) | 
14 | CCc1cc(OC)c(C[C@H](C)N)cc1OC | -13.1% (inactive) | 
15 | O=C(O)c1c(Cl)ccc2cc(Cl)cnc12 | -5.19% (inactive) | 
16 | C#CC(C)(C)O | 0.731% (inactive) | 
17 | CCNP(=S)(OC)O/C(C)=C/C(=O)OC(C)C (stereo not given) | -9.4% (inactive) | 
18 | CC(O)CCl (stereo not given) | -1.83% (inactive) | 
19 | C[C@H]1CCCC(=O)CCC/C=C/c2cc(O)cc(O)c2C(=O)O1 |  | inactive
20 | BrCc1ccc(Br)cc1 | 2.95% (inactive) | 

Row | Compound | cytotoxicity increase | Potency
21 | C=C(C)[C@H]1CN[C@H](C(=O)O)[C@H]1CC(=O)O | -1.98% [at 35.3 µM] (inactive) | 
22 | CCN[C@H](C)Cc1cccc(C(F)(F)F)c1 | -21.3% (inactive) | 
23 | C[N+]1(C)CCCCC1 | 6.13% (inactive) | 
24 | Cn1c(CCCC(=O)O)nc2cc(N(CCCl)CCCl)ccc21 | -8.48% [at 35.3 µM] (inactive) | 
25 | Oc1ccc(Cc2ccc(O)cc2)cc1 | -1.4% (inactive) | 
26 | ClC1=C(Cl)C2(Cl)C(CBr)CC1(Cl)C2(Cl)Cl (stereo not given) | -12.6% [at 35.3 µM] (inactive) | 
27 | CS(=O)(=O)Cl | 0.663% (inactive) | 
28 | O=c1[nH]oc2c1CCNC2 | 2.1% [at 35.3 µM] (inactive) | 
29 | CC1N=C(N)OC1c1ccccc1 (stereo not given) | -1.28% (inactive) | 
30 | CC(=NC#N)N(C)Cc1ccc(Cl)nc1 | 0.0262% (inactive) | 
31 | NC1(c2ccccc2)CCCCC1 | -0.842% (inactive) | 
32 | CC(C)[N+](C)(CCC(C(N)=O)(c1ccccc1)c1ccccc1)C(C)C | -14.3% [at 35.3 µM] (inactive) | 
33 | CC#Cc1cc(C)nc(Nc2ccccc2)n1 | 1.51% (inactive) | 
34 | CC(C)(O)C(Cl)(Cl)Cl | -0.607% [at 35.3 µM] (inactive) | 
35 | C[C@@H](N)[C@@H](O)c1ccccc1 | 15.4% [at 35.3 µM] (inactive) | 
36 | C=CC1(C)OC(=O)N(c2cc(Cl)cc(Cl)c2)C1=O (stereo not given) |  | inactive
37 | COc1ccc2c(C(=O)c3ccc(Cl)cc3)c(C)n(CC(=O)O)c2c1 | -16.3% [at 35.3 µM] (inactive) | 
38 | CCCCS(=O)(=O)Cl | -2.08% (inactive) | 
39 | CCNc1nc(Cl)nc(NC(C)(C)C)n1 | -1.57% (inactive) | 
40 | COc1cc(CCN)cc(OC)c1OC | -5.33% (inactive) | 

Reference: PubChem BioAssay (Tox21)
